Experimental data: ChEMBL document CHEMBL3988442, “University of Dundee, Small-Polar-MMV Screening Library” (2021)
Out of some 48,000 compounds screened, about 13,000 (27%) showed an effect of 50% or more. This is one part of the list.

These compounds were tested on Wolbachia pipientis (assay: Anti-Wolbachia Cell-Based Screen). Settings: 5 µM.
Assay type: functional
Set-up: scale not given: in the data most compounds retested in dose-response had high values

Row | SMILES | Percent Effect
1 | CN(C)C(=O)Cn1ccc2cc(NC(=O)N3CCOCC3)ccc21 | -7.307%
2 | OC1(Cn2ccc3ncccc32)CCN(Cc2cccnc2)CC1 | 93.84%
3 | CCc1cnc(N2CC3(CCN(C(=O)c4ccoc4)C3)C2)nc1 | -9.292%
4 | Cc1nn(C)c(C)c1C1CCCN1C(=O)Cc1cn2ccsc2n1 (stereo not given) | 10.74%
5 | COCCN1Cc2ccccc2C2(CCN(C(=O)c3ccno3)CC2)C1 | 106.5%
6 | O=C(NC1CCCC1)N1CCCCC1c1nc(C2CC2)no1 (stereo not given) | 105.7%
7 | c1cnc(N2CCC3(CCCN(CC4CCCCC4)C3)C2)cn1 (stereo not given) | 13.44%
8 | CCCN(CCC)CCNc1c(-c2ccccc2)c(=O)c1=O | 97.32%
9 | COC1CCN(S(=O)(=O)N2CCC3(CCCNC3=O)C2)CC1 (stereo not given) | 4.322%
10 | Cc1nc(COCc2cnc3n2CCN(C)C3C)cs1.O=C(O)C(F)(F)F (stereo not given) | 0.7983%
11 | CCOCc1nc2c(c(N(C)Cc3ccsc3)n1)CCNCC2 | -15.95%
12 | Cc1cc(=O)n(C)cc1NC(=O)CC1CCC1 | -11.35%
13 | Cc1csc(CN(C)c2cc(C)nc3c(C)c(C)nn23)n1 | 83.18%
14 | CC(C)(C)c1cc(NC(=O)CN2CCCC(Cn3cncn3)C2)on1 (stereo not given) | 1.148%
15 | CCn1c(CC2CCN(C(=O)c3ccnn3C)CC2)n[nH]c1=O | 13.3%
16 | CC(C)=CCS(=O)(=O)Cc1ccn(-c2cccc(F)c2)n1 | -8.164%
17 | Cc1cnn(CC2CCCN2CC(=O)Nc2cc(C)no2)c1 (stereo not given) | 114.2%
18 | O=C(COC1CCCC1)N1CCCC1c1noc(C2CC2)n1 (stereo not given) | -26.64%
19 | Cc1cccc(C(=O)N2CC[C@@H]3[C@H]2CCC(=O)N3c2ccccc2)n1.O=C(O)C(F)(F)F | -24.35%
20 | CC1CCN(CCNC(=O)Nc2ccc(F)cc2Cl)CC1 | 1.976%
21 | Cc1nc(CC(=O)N2CCC3(CC2)CC(=O)N(CC2CCCO2)C3)cs1 (stereo not given) | 8.939%
22 | CO[C@@H]1CC[C@H]2[C@H]1OCCN2C(=O)c1ccc(C)nc1.O=C(O)C(F)(F)F | 2.504%
23 | COc1ccc(CN2CCC3(CCN(c4cccnc4)C3=O)C2)cc1.O=C(O)C(F)(F)F.O=C(O)C(F)(F)F (stereo not given) | -2.008%
24 | CN(CCC(O)c1ccccc1)Cc1ccccc1C#N (stereo not given) | 111.8%

Row | SMILES | Percent Effect
25 | Oc1nc(N2CCOCC2)nc2c1CCN(Cc1ccc(F)cc1)CC2 | 116.9%
26 | COCCn1ccnc1C1CCN(Cc2ccccc2C#N)CC1 | -0.03291%
27 | COc1cccc(-n2cc(-c3ccnc(N[C@@H](CO)C(C)C)n3)cn2)c1 | -10.41%
28 | Cc1ccc(CN2C[C@H](C(=O)N3CCCCO3)[C@@H]3CCO[C@@H]3C2)o1.O=C(O)C(F)(F)F | -4.524%
29 | Cc1ccc(NC(=O)N2CCC3(CCC(C(=O)N(C)C)O3)CC2)cc1 (stereo not given) | 103.6%
30 | COc1cccc(CCn2ccnc2-c2cn(C3CCNCC3)nn2)c1 | 111.7%
31 | c1ccc2oc(N3CCCCC3Cn3cncn3)nc2c1 (stereo not given) | -11.74%
32 | CNc1ncccc1C(=O)N1CCCC2(CCN(C)CC2)CC1 | -1.008%
33 | CS(=O)(=O)CCCSCc1cc(F)cc(Br)c1 | -17.62%
34 | COc1ccc(C(=O)N2CCC(c3nccn3C(C)C)CC2)cc1OC | -4.969%
35 | O=C1CCOCCN1Cc1ccc(C(F)(F)F)c(F)c1 | -2.892%
36 | Cc1cc(NCc2ccc(N3CCNC(=O)C3)cc2)nc(C)n1 | 3.077%
37 | CS(=O)(=O)CCC(=O)NC(c1ccc(F)cc1)C(F)(F)F (stereo not given) | -10.12%
38 | COCCOCC(=O)Nc1ccc(C)cc1Br | 93.08%
39 | O=c1c2cccc(Cl)c2ncn1C1CCNC1 (stereo not given) | 5.785%
40 | O=C(C[C@@H]1COC[C@H]2CN(CC3CCOCC3)C[C@@H]12)N1CCCCO1.O=C(O)C(F)(F)F | -14.45%
41 | COCCN(C)C[C@@H]1CN(C(=O)c2ccc(O)c(C)c2)C[C@@H]1CO | 126%
42 | COc1ccnc(NC(=O)c2ccsc2)c1 | -4.666%
43 | C[C@H](NC(=O)OC(C)(C)C)c1nnc(S(=O)(=O)Cc2cccc(F)c2)o1 | 143.7%
44 | Cc1noc(C)c1CN1CCn2cc(CNc3ccccn3)nc2C1.O=C(O)C(F)(F)F.O=C(O)C(F)(F)F | 109%
45 | Cc1occc1C(=O)NCC(=O)NCCCOc1ccc(F)cc1 | -8.265%
46 | CCCn1cc(NC(=O)c2cccc(CN3CC=CC3)c2)nn1 | -66.35%
47 | Cc1nc(CNC(=O)NCC(O)c2ccc(F)cc2F)cs1 (stereo not given) | -3.131%
48 | CN1CCN(C2CCN(Cc3ccc(Cl)cc3)CC2)C1=O | -21.74%

Row | SMILES | Percent Effect
49 | CC(=O)NC[C@@H]1C=C(C)[C@H](CC(=O)NCCN(C)C)C[C@H]1C(C)C | 6.725%
50 | Cc1cc(C(=O)NC(CC(C)C)C(=O)Nc2cc[nH]n2)c(C)o1 (stereo not given) | 2.286%
51 | COc1ccc(C2CCCN2S(=O)(=O)c2cc(F)ccc2F)cc1 (stereo not given) | 118.1%
52 | CCCS(=O)(=O)N1C[C@@H](c2ccccc2)[C@@]2(CCNC2=O)C1 | 108.5%
53 | O=C(O)C(F)(F)F.O=C(O)C(F)(F)F.c1ccc(OCC2CC3(CCN(c4ncccn4)CC3)CO2)nc1 (stereo not given) | 3.683%
54 | O=S(=O)(Cc1ccccc1)c1nnc(N2CCCC2)s1 | -13.72%
55 | CCN(CC1CCOC1)C(=O)NCc1nnc2n1CCCCC2 (stereo not given) | 91.82%
56 | Cn1nccc1-c1ncc(-c2cc(C(=O)O)n(CC3CC3)c2)cn1 | 118.9%
57 | O=C(C1=CCCC1)N1CCO[C@H]2[C@@H](OCC3CC3)CC[C@@H]21 | -8.51%
58 | O=C(CO)N1CCCC(c2cc(C(F)(F)F)[nH]n2)C1 (stereo not given) | 144.8%
59 | C[C@@H]1CN(Cc2nnc(-c3cccnc3)o2)CC[C@]1(C)O | -2.885%
60 | CCC(C#N)NC(=O)c1ccc(Oc2cccnc2)cc1 (stereo not given) | -3.415%
61 | CCc1cnc(C)nc1NC(C)C(=O)Nc1cc(F)ccc1C (stereo not given) | -2.868%
62 | Cc1[nH]c(-c2ccccc2)nc1C(=O)N1CCC(O)(CO)CC1 | -2.686%
63 | CCCNC(=O)NC(=O)CN(CC(C)O)c1ccccc1 (stereo not given) | 5.048%
64 | O=S(=O)(c1cccnc1)N1CCCC1COc1ccccc1 (stereo not given) | -14.29%
65 | COc1c(F)cc(NC(=O)NCc2nncn2C2CC2)cc1F | -0.8393%
66 | Cc1nc(CN2CCC3(CCCN(Cc4cnn(C)c4)C3)C2=O)cs1.O=C(O)C(F)(F)F.O=C(O)C(F)(F)F (stereo not given) | 12.7%
67 | CCC(CC)NC(=O)c1ccc2nnc(C3CCN(C(C)=O)C3)n2c1 (stereo not given) | -17.88%
68 | Cc1ccc(C)c(CC(=O)NC2CCS(=O)(=O)CC2)c1 | -1.123%
69 | CSCCC1c2nc[nH]c2CCN1Cc1ccccc1C(F)(F)F (stereo not given) | -7.167%
70 | O=C(CC1CC1)N1CCC2(CCCN(c3ncccn3)C2)CC1 | -10.65%
71 | COc1cnc(N2CCCC(c3ncc[nH]3)C2)nc1 (stereo not given) | -2.958%
72 | O=C(O)c1ccnc(-c2ccnc(N3CCCCCC3)n2)c1 | -0.3436%

Row | SMILES | Percent Effect
73 | Cn1ccc(CN2CCCC23CCN(Cc2ccccc2F)CC3)n1.O=C(O)C(F)(F)F.O=C(O)C(F)(F)F | 125.7%
74 | Cc1ncsc1CCCNC(=O)C1CC2(CCNCC2)CN1C (stereo not given) | 23.09%
75 | CC(=O)NC1(C(=O)N2CCCN(c3cccnn3)CC2)CCCCC1 | 1.939%
76 | Cn1cnnc1-c1cncc(NCc2ccccc2Br)c1 | 9.077%
77 | Cc1nc(C)c(CN(C)C2CCN(C(=O)OC(C)(C)C)CC2)s1 | -6.792%
78 | Cc1cnn(C2CCCN(C(=O)Cc3c(C)nn(C)c3C)C2)c1 (stereo not given) | 112.6%
79 | CC(O)c1cccc(-n2c(CCC(=O)O)nc3ccccc32)c1 (stereo not given) | 17.57%
80 | Cc1nc(CNC(=O)C(C)Oc2ccccc2F)no1 (stereo not given) | 94.07%
81 | COC[C@@]12CCO[C@@H]1CCN(C(=O)C1CCOCC1)C2 | 4.117%
82 | CN(Cc1cccc(-n2cccn2)c1)Cc1c[nH]cn1 | 125%
83 | O=C(COc1cccc(Br)c1)N1CCOCC1c1ncon1 (stereo not given) | -1.613%
84 | CC(=O)CN1CCC2(CC1)c1ccccc1[C@@H](N1CCSCC1)[C@@H]2O | -3.937%
85 | O=C(Cc1ccc2c(c1)CCCC2)NCCc1ccccn1 | 0.3571%
86 | CC(C)c1nc2c(n1C)CCN(Cc1nc(-c3cccs3)no1)C2 | -3.537%
87 | CN(CCc1ccccc1)C(=O)CN1C(=O)OC[C@@H]1c1ccccc1 | -12.26%
88 | Cc1nccn1CCCn1cncc1-c1ccc2c(c1)CCCN2C.Cl | 98.66%
89 | COC(=O)CNc1cc(C(=O)NCC(F)(F)F)cc(F)c1C | 5.099%
90 | O=C(O)C(F)(F)F.O=S(=O)(C1CC1)N1CCCn2cnc(COc3cccnc3)c2C1 | 121.6%
91 | CN(C)CCNC(=O)CNC(=O)N1CCc2c([nH]c3ccc(Cl)cc23)C1 | 31.1%
92 | CCc1noc(C)c1C(=O)NCCCC(CC)(CC)C1OCCO1 | -8.501%
93 | CCN(Cc1ccccc1)c1ncnc2c(C)nn(CC)c12 | 90.55%
94 | CCc1nn(C)c(Cl)c1CN1C[C@H](NC(=O)CCO)[C@@H](C(C)C)C1 | -7.141%
95 | Cc1nnc(NC(=O)N2CCCN(C3CCCC3)CC2)s1 | -2.14%
